DT40 TDP1 CPT = qHTS for Inhibitors of human tyrosyl-DNA phosphodiesterase 1 (TDP1): qHTS in cells in presence of CPT. chicken DT40 Tdp1-/-;hTDP1 cells + 20 nM CPT, ATP luminescence, 48 h. Potency, µM (doses to about 46.2 µM), hits mostly inhibitors. hit rate 12% among 420,000. AID 686979, 2013; further: nearly all actives have a fitted effect of over 55% in size
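Chicken DT40 Tdp1-/- cells complemented with human TDP1, 400 cells/well, exposed to compounds plus 20 nM camptothecin for at least 48 h at 37 C; viability read as ATP content by CellTiter-Glo luminescence.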
TDP1 cell noCPT = qHTS for Inhibitors of human tyrosyl-DNA phosphodiesterase 1 (TDP1): qHTS in cells in absence of CPT; DT40 Tdp1-/- hTDP1 cells, no CPT, ATP luminescence, 48 h; Potency, µM (top dose mostly 46.2 µM), most hits filed as inhibitors; hit rate 15% among 420,000; further: nearly all actives have a fitted effect of over 55% in size
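No-CPT arm: Tdp1-/-;hTDP1 DT40 cells (400/well) plus compounds, incubated ≥48 hr at 37 °C. Readout CellTiter-Glo luminescence.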
HT1080-NT tox = qHTS for induction of synthetic lethality in tumor cells producing 2HG: qHTS for the HT-1080-NT fibrosarcoma cell line | hit rate 1.6% among 360,000 | Potency, µM (top dose mostly 46.1 µM), usual class: cytotoxic | AID 686970, 2013 | HT-1080-NT fibrosarcoma viability, CellTiter-Glo ATP luminescence, 48 h;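 further: NT is the 2HG producing partner of a matched IDH1 knockdown line; nearly all actives have a fitted effect of over 55% in size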
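Viability by CellTiter-Glo luminescence after 48 h compound exposure at 37C of HT-1080-NT cells (750/well, RPMI, 5% FBS). % activity scaled between DMSO wells and medium-only wells, then curve-fitted and categorized by curve class.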
HT1080 IDH1KD tx = qHTS for induction of synthetic lethality in tumor cells producing 2HG: qHTS for the HT-1080-IDH1KD cell line | hit rate 2% among 360,000 | HT-1080 IDH1 knockdown viability, ATP luminescence, 48 h | AID 686971, 2013 | Potency, µM (series often up to 46.1 µM), most hits filed as cytotoxic
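% activity derives from luminescence (CellTiter-Glo), normalised to DMSO and no-cell wells. HT-1080-IDH1KD cells, 750/well, had 48 h compound exposure at 37 °C.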
IL1B secr inh = qHTS for Inhibitors of Inflammasome Signaling: IL-1-beta AlphaLISA Primary Screen; THP-1 LPS/ATP IL-1B secretion, AlphaLISA, 16 h; active compounds read low; activity change, % at 57.5 µM; hit rate 4.7% among 360,000; in the data active means activity change below about -50%; inconclusive means mostly about -30% to -49%
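THP-1 cells pretreated 1 hr with compounds (up to 57.5 uM final), then stimulated with LPS (250 ng/mL final) plus ATP (1.25 mM final); secreted IL-1B measured by AlphaLISA after 16 hr, decreased signal indicating inhibition.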
ELG1 repair inh = qHTS screen for small molecules that inhibit ELG1-dependent DNA repair in human embryonic kidney (HEK293T) cells expressing luciferase-tagged ELG1 | hit rate 2.3% among 330,000 | HEK293T ELG1-luciferase reporter, luminescence, 16 h; DNA damage induced by 5-fluorouridine | Potency, µM (series often up to 46.1 µM), most hits filed as inhibitors; further: nearly all actives have a fitted effect of over 55% in size
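In this reporter screen, reduction of luminescence relative to DMSO vehicle indicated activity. Compounds and 5-fluorouridine were added together to 2,000 cells per well, incubated for 16 hr at 37 °C, then developed with ONE-Glo.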
Numbers stand for hits; . = inactive; ? = inconclusive; / = not tested or not shown; ! = not active in a repeat; [ ] = remark or other dose. An excerpt weighted towards active compounds, which were near 19% of everything screened. Unless noted, the call rests on the fitted dose curve; in most records, active means well fitted curve in the direction sought with a large enough effect; inconclusive means small, poorly fitted or top-dose-only effect, or another doubt; inactive means no such curve, though single readings can be large; an effect the other way counts as inactive or inconclusive.

SMILES	DT40 TDP1 CPT	TDP1 cell noCPT	HT1080-NT tox	HT1080 IDH1KD tx	IL1B secr inh	ELG1 repair inh
O=C(NCC[C@H]1CC[C@H](NS(=O)(=O)c2ccccc2F)[C@@H](CO)O1)c1ccc(F)cc1	.	.	.	.	.	/
C[C@@H]1CN([C@@H](C)CO)C(=O)CCCn2nncc2CO[C@H]1CN(C)C(=O)C1CC1	.	.	.	.	.	/
C[C@@H]1CN([C@H](C)CO)C(=O)CCCn2nncc2CO[C@H]1CN(C)C(=O)c1ccccc1	.	?	.	.	.	/
COC(=O)C1=C(C)N(Cc2ccccc2)C(=NCc2ccc(OC)cc2)N[C@H]1c1ccccc1	7.31µM	8.2µM	.	?	-51.8	?
COc1cc(OC)cc(-c2nc3nc(C)c(CCC(=O)Nc4ccc(C)c(C)c4)c(C)n3n2)c1	.	.	/	/	/	/
Cc1nn(C)c(C(=O)Nc2ccc(S(=O)(=O)NC34CC5CC(CC(C5)C3)C4)cc2)c1Br	21µM	23µM	?	?	.	?
Cc1ccc(OCCn2c(C3CC(=O)N(Cc4ccc(F)cc4)C3)nc3ccccc32)c(C)c1 (stereo not given)	25.9µM	20.6µM	/	/	/	/
S=C(NCCc1cccc(Cl)c1)NC1CCCCC1	?	21µM	?	?	.	?
COc1ccc(OC)c2[nH]c(C(=O)N/N=C/c3ccccc3O)cc12	5.2µM	3.7µM	?	?	.	?
COc1ccc(-c2cc3nc4n(c(=O)c3s2)CCC4)cc1	15µM	?	.[9.24 µM]	.	.	?
CCCCCCCCCCOCC(O)CN (stereo not given)	6.7µM	6.7µM	/	/	/	/
Cc1cccc(CNC(=O)c2cnn(-c3nccc(-c4cc(C)sc4C)n3)c2C)n1	.[9.04 µM]	.	/	/	/	/
Cc1cccc(C2Nc3cccc4cccc(c34)N2)c1	?	?	.	.	.	.
Cc1ccc(-n2c(C)nnc2SCC(=O)N(C)C2CCS(=O)(=O)C2)cc1 (stereo not given)	.	.	.[9.24 µM]	.	.	.
COc1ccc(NC(=O)CSc2nnnn2C2CC2)cc1S(=O)(=O)N1CCOCC1	.	.	.	.	.	.
C=C1CCN([C@@H](Cc2ccccc2)C(=O)NC2CCN(Cc3ccccc3)CC2)S(=O)(=O)c2ccccc21	?	?	.	.	.	/
Nc1ncc(-c2ccc(F)cc2)nc1N1CCN(CCO)CC1	.	.	.	.	.	/
CCc1ccccc1NC(=O)c1ccc2c(c1)CCCN2S(C)(=O)=O	.	.	/	/	/	/
COc1ccc(S(=O)(=O)N2N=C(C)Oc3ccccc3C2=O)cc1	2.9µM	2.9µM	2.9µM	3.3µM	.	.
CC(=O)c1c(C)[nH]c(C(=O)OCC(=O)NC(C)c2ccccc2)c1C (stereo not given)	.	?	.	.	.	/
COc1cccc(C(=O)Nc2ccc(Cl)c(-c3nc4ccccc4[nH]3)c2)c1	?	6.5µM	/	/	/	/
Cc1cc(C(=O)COC(=O)c2ccc(O)cc2)c(C)n1CC1CCCO1 (stereo not given)	.	.	.	.	.	?
Cc1ccc(NC(=O)C2(C)CCN2CCc2ccccc2)cc1 (stereo not given)	?	?	.	.	.	/
O=C(NCC(c1ccco1)N1CCCC1)c1sc2ccccc2c1Cl (stereo not given)	?	21µM	.	.	.	.
COc1ccc(NC(=O)Cc2coc3cc(C)cc(C)c23)c(OC)c1	21µM	?	/	/	/	/
SMILES	DT40 TDP1 CPT	TDP1 cell noCPT	HT1080-NT tox	HT1080 IDH1KD tx	IL1B secr inh	ELG1 repair inh
CCOC(=O)c1sc2nc(C)[nH]c(=S)c2c1C	?	21µM	.	.	.	.
COCCn1c(C)cc(O)c(C(c2ccccc2F)N2CCN(c3ccccc3)CC2)c1=O (stereo not given)	.	.	/	/	/	/
CCCCN1CCCCC1(C)C(=O)NCc1ccc2c(c1)OCO2 (stereo not given)	?	?	.	.	.	/
COc1cc(/C=C2\SC(=S)N(CCC(=O)Nc3ccccc3)C2=O)cc(OC)c1OC	?	?	?	?	.	?
CCN1CCN(S(=O)(=O)c2cc(OC)ccc2OC)CC1	.	.	.	.	.	.
N#Cc1nc(N2CCCC2)nc(N2CCCC2)n1	12.6µM	14.1µM	.	?	-91.5	?
COc1cccc(C(=O)NCc2ccc(-c3nc4ccccc4s3)cc2)c1	18.4µM	18.4µM	.	?	.	?
CCOc1ccc2[nH]c(=O)c(CN(CCO)C(=O)CC)cc2c1	.	.	.	.	.	.
COc1ccc(-c2cc(C(F)(F)F)nc(SCC(=O)NCc3ccco3)n2)cc1OC	?	?	.	.	.	23.1µM
CN(C)c1ccc(/C=C/c2ccncc2)cc1	.	26µM!	.	.	.	?
Cc1ccccc1C(=O)Nc1c(C)nc2ccccn2c1=O	.	.	/	/	/	/
Cn1nc(C(F)(F)F)c2cc(C(=O)NC3CC3)sc21	.	.	.	.	.	.
COC(=O)c1ccc(CSc2nc3ccccc3c(=O)n2-c2ccc(OC)c(OC)c2)o1	16µM	?	.	.	?	?
CN(C)c1ccc(/C=N/NC(=O)c2ccc3c(c2)OCO3)cc1	.	.	.	.	.	?
COc1ccc(OC)c(Nc2nc(-c3ccncc3)nc3ccccc23)c1	18µM	7.3µM	.	.	.	?
Cc1ccc(N(Cc2ccc(C(=O)NC3CCCCC3)cc2)S(C)(=O)=O)cc1C	.	.	.	.	.	.
COc1ccccc1N(CC(=O)NCCSc1ccccc1)S(C)(=O)=O	.	.	.	.	.	.
CCN1CCN(c2ccc(S(=O)(=O)N3CCOCC3)cc2NC(=O)/C=C/c2ccc(C)cc2)CC1	.	?	.	.	?	.
Cc1ccc(F)c(S(=O)(=O)NC(=O)C2(C)CCN2C(=O)C2(c3ccc(Cl)cc3)CCC2)c1 (stereo not given)	16.4µM	?	.	.	.	/
Cc1cnc(CN2CCc3c([nH]c4ccccc34)C2C2CCCCC2)[nH]1 (stereo not given)	?	?	.	?	-79	.
CN(C)C(=O)c1ccc(NC(=O)c2cccc(S(=O)(=O)N3CCCc4ccccc43)c2)cc1	23.1µM	16.4µM	?	.	.	?

Source: PubChem BioAssay (National Center for Advancing Translational Sciences (NCATS))
